Test results published in the supplement of paper PMC10849652.
Of roughly 7,900 targets only a part is listed; those with a hit were picked by preference. About 0.6% of all pairs of compound and target were hits. Unmarked numbers belong to inactive results.

How the values were obtained:
Test in all cases: log2 fold change, soluble protein after heating vs DMSO (PISA); higher = thermal stabilisation; K562 cells, 10 uM, 30 min; active = over 0.2 and 3.5 SD of the protein, either way, in both replicates (recomputed)
[1] = compound: CC1=C(C=C(C=C1)NC(=O)C2=CC(=CC=C2)C(C)(C)C#N)NC3=CC4=C(C=C3)N=CN(C4=O)C
Summary of the method: (§1)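 Values are thermal stability changes relative to control samples and are taken from duplicates. They are stated as log2 fold changes. Before quantification by TMTpro 16plex LC-MS/MS with equalised channel sums, K562 cells at 2×10^6 cells/mL were treated with 10 μM compound for 30 min, heated in aliquots for 3 min across 48°C-58°C, pooled, extracted in PBS with 0.5% NP-40 at 4°C, and centrifuged at 21,000xg for 90 min to give the soluble supernatant.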

[2] = compound: CC1=C(C=C(C=C1)NC(=O)C2=CC(=CC=C2)N(C)C)NC(=O)C3=CC=C(C=C3)O
Summary of the method: as §1

[3] = compound: CC1=CC=C(C=C1)SC2=C3C=C(SC3=CN=C2)C(=O)N
Summary of the method: as §1

[4] = compound: CC1=NC(=CC=C1)C2=C(N=C(N2)C(C)(C)C)C3=CC4=NC=CN=C4C=C3
Summary of the method: as §1

[5] = compound: CCCCN(Cc1ccc(C(=O)NO)cc1)C(=O)Nc1ccccc1 [Nexturastat A]
Summary of the method: as §1

[6] = compound: CCCS(=O)(=O)Nc1ccc(F)c(C(=O)c2c[nH]c3ncc(-c4ccc(Cl)cc4)cc23)c1F [vemurafenib]
Summary of the method: as §1

[7] = compound: CCCS(=O)(=O)Nc1ccc(F)c(C(=O)c2c[nH]c3ncc(Cl)cc23)c1F
Summary of the method: as §1

[8] = compound: CCCc1cc(C)[nH]c(=O)c1CNC(=O)c1cc(-c2ccnc(N3CCN(C)CC3)c2)cc2c1cnn2C(C)C
Summary of the method: as §1

[9] = compound: CCN(CC)Cc1ccc2cc(COC(=O)Nc3ccc(C(=O)NO)cc3)ccc2c1 [givinostat]
Summary of the method: as §1

[10] = compound: CCN(CCCOc1ccc2c(Nc3cc(CC(=O)Nc4cccc(F)c4)[nH]n3)ncnc2c1)CCOP(=O)(O)O [barasertib]
Summary of the method: as §1

[11] = compound: CC[C@@H]1C(=O)N(C)c2cnc(Nc3ccc(C(=O)NC4CCN(C)CC4)cc3OC)nc2N1C1CCCC1
Summary of the method: as §1

[12] = compound: CC[C@@H]1C(=O)N(C)c2cnc(Nc3ccc(C(=O)N[C@H]4CC[C@H](N5CCN(CC6CC6)CC5)CC4)cc3OC)nc2N1C(C)C [volasertib]
Summary of the method: as §1

[13] = compound: CC[C@H](C)N1C=C(C2=C(C=C(C=C21)C3=CN=C(C=C3)N4CCNCC4)C(=O)NCC5=C(C=C(NC5=O)C)C)C
Summary of the method: as §1

[14] = compound: CC[C@H](C)[C@@H](C(=O)N[C@@H]([C@@H](C)O)C(=O)N[C@@H](CC(C)C)C(=O)[C@]1(CO1)C)NC(=O)[C@H]([C@@H](C)CC)N(C)C(=O)C [epoxomicin]
Summary of the method: as §1

[15] = compound: CCn1c(C(=O)N(C2CC2)C2CC2)cc2c3c(ncn3C)c(Nc3cc(C)n(C)n3)nc21
Summary of the method: as §1

[16] = compound: CCn1cc(-c2ccnc3[nH]c(-c4cccc(CN(C)C)c4)cc23)c(-c2ccc(NC(=O)N(C)C)cc2)n1
Summary of the method: as §1

[17] = compound: CN(C)CC(=O)Nc1ccc2[nH]c(=O)c3ccccc3c2c1
Summary of the method: as §1

[18] = compound: CN(CCOC1=CC=C(C=C1)C[C@H]2C(=O)NC(=O)S2)C3=CC=CC=N3 (racemic) [rosiglitazone]
Summary of the method: as §1

[19] = compound: CN1C2=C(C3=C1C(=O)N(N=C3)CC4=CC(=CC=C4)N)SC(=C2)S(=O)C
Summary of the method: as §1

[20] = compound: CN1CCC(CNc2ccc3ncc(-c4cccc(OC(F)(F)F)c4)n3n2)CC1
Summary of the method: as §1

UniProt Q86VR2, sequence (Q86VR2 whole entry, looked up): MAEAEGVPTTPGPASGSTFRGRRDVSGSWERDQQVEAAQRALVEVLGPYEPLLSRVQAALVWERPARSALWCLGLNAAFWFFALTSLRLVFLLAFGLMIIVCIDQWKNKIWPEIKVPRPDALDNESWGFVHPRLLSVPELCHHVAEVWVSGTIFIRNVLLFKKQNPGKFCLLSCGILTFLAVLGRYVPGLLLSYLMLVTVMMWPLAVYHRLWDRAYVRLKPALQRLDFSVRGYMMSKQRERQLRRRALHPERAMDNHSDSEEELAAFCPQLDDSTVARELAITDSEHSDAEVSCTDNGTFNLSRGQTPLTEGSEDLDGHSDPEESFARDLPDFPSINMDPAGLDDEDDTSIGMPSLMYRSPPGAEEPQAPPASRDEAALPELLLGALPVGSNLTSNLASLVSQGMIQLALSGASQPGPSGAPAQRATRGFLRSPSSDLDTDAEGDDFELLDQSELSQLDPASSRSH
UniProt Q9UPN6, sequence (Q9UPN6 whole entry, looked up): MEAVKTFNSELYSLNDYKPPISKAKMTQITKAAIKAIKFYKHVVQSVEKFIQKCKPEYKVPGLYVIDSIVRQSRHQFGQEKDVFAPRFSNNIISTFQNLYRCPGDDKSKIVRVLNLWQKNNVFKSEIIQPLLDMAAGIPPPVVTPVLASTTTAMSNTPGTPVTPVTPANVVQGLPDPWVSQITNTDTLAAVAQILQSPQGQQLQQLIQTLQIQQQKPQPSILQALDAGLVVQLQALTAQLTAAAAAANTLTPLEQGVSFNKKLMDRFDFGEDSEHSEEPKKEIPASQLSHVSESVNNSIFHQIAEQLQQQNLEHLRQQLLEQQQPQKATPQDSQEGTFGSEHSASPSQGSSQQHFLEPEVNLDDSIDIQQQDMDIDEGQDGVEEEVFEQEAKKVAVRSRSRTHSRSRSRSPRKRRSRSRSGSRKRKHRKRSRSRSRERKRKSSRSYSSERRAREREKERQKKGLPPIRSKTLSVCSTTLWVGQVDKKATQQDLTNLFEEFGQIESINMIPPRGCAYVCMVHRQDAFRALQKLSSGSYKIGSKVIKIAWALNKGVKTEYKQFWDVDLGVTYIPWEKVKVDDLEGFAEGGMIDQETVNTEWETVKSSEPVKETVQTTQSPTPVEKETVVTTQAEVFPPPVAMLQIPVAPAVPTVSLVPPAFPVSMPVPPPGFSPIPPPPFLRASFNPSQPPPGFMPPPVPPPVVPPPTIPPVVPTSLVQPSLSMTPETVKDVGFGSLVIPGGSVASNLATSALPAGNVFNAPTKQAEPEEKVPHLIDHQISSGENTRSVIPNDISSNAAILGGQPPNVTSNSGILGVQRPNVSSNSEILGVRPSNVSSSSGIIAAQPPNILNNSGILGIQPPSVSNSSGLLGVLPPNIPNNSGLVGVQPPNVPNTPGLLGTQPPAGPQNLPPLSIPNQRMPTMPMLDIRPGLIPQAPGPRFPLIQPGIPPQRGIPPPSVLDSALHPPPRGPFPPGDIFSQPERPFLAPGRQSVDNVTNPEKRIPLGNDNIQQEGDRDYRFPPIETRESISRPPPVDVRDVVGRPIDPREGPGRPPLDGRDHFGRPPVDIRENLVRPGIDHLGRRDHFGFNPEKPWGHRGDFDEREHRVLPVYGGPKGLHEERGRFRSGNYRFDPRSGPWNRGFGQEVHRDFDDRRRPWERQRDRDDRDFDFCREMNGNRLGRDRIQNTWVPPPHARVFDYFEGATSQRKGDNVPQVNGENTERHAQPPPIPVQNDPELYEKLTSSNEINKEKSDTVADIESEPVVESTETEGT
UniProt Q04206, sequence (Q04206 whole entry, looked up): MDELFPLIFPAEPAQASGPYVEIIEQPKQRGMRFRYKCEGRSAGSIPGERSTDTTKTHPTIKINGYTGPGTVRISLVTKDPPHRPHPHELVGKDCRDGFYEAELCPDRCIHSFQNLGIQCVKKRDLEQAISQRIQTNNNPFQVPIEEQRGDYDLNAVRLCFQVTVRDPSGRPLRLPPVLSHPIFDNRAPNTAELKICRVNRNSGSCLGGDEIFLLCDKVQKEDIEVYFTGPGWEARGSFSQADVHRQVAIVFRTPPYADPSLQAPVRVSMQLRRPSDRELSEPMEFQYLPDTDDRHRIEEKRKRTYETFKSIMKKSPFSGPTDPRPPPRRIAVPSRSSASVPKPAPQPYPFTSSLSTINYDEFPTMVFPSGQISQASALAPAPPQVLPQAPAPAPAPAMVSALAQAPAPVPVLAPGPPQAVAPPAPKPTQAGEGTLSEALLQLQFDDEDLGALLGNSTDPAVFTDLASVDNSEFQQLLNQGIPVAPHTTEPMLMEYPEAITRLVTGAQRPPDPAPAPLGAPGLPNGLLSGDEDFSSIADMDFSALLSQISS
UniProt Q01974, sequence (Q01974 whole entry, looked up): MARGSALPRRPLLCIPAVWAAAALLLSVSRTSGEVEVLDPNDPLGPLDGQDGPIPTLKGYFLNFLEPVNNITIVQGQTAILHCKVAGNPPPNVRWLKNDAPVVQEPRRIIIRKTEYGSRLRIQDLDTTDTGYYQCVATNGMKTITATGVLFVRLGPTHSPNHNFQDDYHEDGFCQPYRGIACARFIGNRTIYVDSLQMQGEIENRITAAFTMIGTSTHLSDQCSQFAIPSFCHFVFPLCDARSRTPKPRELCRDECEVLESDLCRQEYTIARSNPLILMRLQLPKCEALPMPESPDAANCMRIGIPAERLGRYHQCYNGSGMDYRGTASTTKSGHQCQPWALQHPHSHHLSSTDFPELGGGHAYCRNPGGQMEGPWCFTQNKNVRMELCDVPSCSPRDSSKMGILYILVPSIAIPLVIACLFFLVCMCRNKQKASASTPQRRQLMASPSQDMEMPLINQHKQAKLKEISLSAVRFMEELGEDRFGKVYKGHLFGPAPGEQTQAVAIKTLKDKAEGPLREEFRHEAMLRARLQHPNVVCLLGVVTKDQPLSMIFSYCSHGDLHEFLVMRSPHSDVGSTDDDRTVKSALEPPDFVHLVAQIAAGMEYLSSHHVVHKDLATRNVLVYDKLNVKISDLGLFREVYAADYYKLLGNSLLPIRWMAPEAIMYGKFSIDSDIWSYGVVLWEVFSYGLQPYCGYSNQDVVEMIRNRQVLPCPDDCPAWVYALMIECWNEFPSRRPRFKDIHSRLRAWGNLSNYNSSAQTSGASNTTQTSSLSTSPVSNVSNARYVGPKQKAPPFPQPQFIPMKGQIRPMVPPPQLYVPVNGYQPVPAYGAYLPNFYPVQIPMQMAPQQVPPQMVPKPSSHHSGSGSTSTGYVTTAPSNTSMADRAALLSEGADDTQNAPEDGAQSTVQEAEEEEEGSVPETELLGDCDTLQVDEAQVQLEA
UniProt Q96EE3, sequence (Q96EE3 whole entry, looked up): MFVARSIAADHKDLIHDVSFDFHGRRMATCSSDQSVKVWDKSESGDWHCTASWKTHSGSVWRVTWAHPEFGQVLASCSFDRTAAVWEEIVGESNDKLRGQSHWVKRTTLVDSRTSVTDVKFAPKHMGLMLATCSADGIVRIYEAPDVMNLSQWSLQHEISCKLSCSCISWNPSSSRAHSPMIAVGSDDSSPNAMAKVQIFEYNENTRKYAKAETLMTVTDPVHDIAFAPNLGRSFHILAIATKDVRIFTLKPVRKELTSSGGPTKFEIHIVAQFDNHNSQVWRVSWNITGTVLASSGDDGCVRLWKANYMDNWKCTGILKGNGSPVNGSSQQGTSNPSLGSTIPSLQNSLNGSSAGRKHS
UniProt P54136, sequence (P54136 whole entry, looked up): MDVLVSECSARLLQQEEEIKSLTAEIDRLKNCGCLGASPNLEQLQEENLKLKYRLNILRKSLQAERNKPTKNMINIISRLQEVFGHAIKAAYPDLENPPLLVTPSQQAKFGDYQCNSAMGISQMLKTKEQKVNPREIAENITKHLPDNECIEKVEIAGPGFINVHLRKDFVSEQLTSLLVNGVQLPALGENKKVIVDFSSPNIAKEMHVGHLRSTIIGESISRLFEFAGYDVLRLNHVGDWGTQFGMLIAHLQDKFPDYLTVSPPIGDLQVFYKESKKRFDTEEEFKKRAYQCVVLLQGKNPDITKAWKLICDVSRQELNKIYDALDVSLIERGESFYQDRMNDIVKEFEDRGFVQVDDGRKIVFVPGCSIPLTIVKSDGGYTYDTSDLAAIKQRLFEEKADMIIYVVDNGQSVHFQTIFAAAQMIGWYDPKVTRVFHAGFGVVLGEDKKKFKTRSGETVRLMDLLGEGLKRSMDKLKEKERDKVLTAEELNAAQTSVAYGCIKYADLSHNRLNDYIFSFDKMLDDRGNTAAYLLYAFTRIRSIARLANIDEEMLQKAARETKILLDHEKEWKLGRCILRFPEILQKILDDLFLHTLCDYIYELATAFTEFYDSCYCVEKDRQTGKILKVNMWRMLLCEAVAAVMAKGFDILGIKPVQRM
UniProt Q9NPQ8, sequence (Q9NPQ8 whole entry, looked up): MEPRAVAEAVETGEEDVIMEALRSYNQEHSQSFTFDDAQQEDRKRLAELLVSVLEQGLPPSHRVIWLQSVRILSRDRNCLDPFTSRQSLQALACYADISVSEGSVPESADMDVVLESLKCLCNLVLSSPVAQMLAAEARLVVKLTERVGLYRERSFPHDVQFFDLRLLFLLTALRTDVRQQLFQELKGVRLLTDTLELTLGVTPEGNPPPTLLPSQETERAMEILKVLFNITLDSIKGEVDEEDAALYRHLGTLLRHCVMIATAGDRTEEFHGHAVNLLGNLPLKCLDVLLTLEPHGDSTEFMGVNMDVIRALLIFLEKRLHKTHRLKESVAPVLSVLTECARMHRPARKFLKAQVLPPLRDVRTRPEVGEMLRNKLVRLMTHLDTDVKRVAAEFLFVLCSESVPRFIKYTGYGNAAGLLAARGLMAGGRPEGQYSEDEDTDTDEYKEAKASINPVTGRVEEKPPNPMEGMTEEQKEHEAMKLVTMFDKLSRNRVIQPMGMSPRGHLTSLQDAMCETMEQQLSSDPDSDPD

Target	log2 fold change [1]	log2 fold change [2]	log2 fold change [3]	log2 fold change [4]	log2 fold change [5]	log2 fold change [6]	log2 fold change [7]	log2 fold change [8]	log2 fold change [9]	log2 fold change [10]	log2 fold change [11]	log2 fold change [12]	log2 fold change [13]	log2 fold change [14]	log2 fold change [15]	log2 fold change [16]	log2 fold change [17]	log2 fold change [18]	log2 fold change [19]	log2 fold change [20]
RPA1 (UniProt P27694)	0.028	-0.047	-0.002	0.05	0.044	0.039	0.125	0.104	0.069	0.068	-0.108	-0.326 (active)	0.083	0.09	-0.028	-0.02	0.044	0.063	-0.048	-0.079
RARS (UniProt P54136)	0.005	0.006	-0.011	-0.048	0.325	-0.018	0.058	0.075	0.016	0.037	0.059	-0.172	0.072	-0.085	-0.099	0.107	0.013	0.034	0.26	-0.111
RELA (UniProt Q04206)	0.013	0	0.016	0.014	0.028	0.014	0.067	0.021	0.015	0.013	-0.063	-0.263 (active)	0.013	0.025	0.027	-0.043	-0.019	0.039	-0.009	-0.011
ROR2 (UniProt Q01974)	0.022	-0.061	0.001	-0.009	-0.109	0.018	0.007	0.078	0.033	0.003	-0.107	-0.123	0.129	0.035	-0.012	-0.015	-0.01	0.036	-0.069	-0.089
SEH1L isoform 1 (UniProt Q96EE3)	-0.004	0.015	0.005	-0.019	0.011	0.005	0.048	-0.033	0.005	0.008	-0.044	0.466 (active)	-0.019	-0.057	-0.009	-0.041	-0.013	-0.01	-0.054	0.027
RIC8A isoform 3 (UniProt Q9NPQ8)	0.074	-0.051	0.024	0.023	0.198	0.028	0.085	0.111	0.028	0.073	-0.149	-0.526 (active)	0.11	0.061	-0.009	0.036	0.011	0.095	-0.005	-0.186
SCAF8 isoform 2 (UniProt Q9UPN6)	0.048	0.002	-0.03	0.076	0	-0.001	0.004	-0.013	0.038	0.067	-0.065	-0.27	0.037	0.101	-0.003	0.071	0.1	0.091	-0.045	0.015
RETREG3 (UniProt Q86VR2)	-0.006	0.014	0.148	0.13	0.062	0.043	0.055	-0.044	-0.048	0.023	-0.04	-0.132	0	0.048	0.026	-0.043	0.008	0.016	-0.02	-0.149
